# Laboratory results reported in PubChem BioAssay (NCI).
# The panel holds about 83,000 compounds, 20% with a hit somewhere; the sample as a whole holds those more often.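 In brief: 96-well plates, 48 h treatment, single concentration, percent growth endpoint.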 A number with no mark means an inactive call. Calls of active or inactive are those of the source. The calls were made as follows: active = growth percent below 10; inactive = the rest.
# Columns and labels:
# Assay in all cases: NCI-60 one-dose screen, 48 h (100 = growth as untreated, 0 = no growth, -100 = all killed)
# Details in all cases: 10 µM unless noted
# MOLT-4 leukemia = tested on: MOLT-4 leukemia
# SR leukemia = tested on: SR leukemia
# RPMI-8226 leukemia = tested on: RPMI-8226 leukemia
# OVCAR-8 ovarian = tested on: OVCAR-8 ovarian
# OVCAR-5 ovarian = tested on: OVCAR-5 ovarian
# OVCAR-4 ovarian = tested on: OVCAR-4 ovarian
# SK-OV-3 ovarian = tested on: SK-OV-3 ovarian
# IGROV1 ovarian = tested on: IGROV1 ovarian
# OVCAR-3 ovarian = tested on: OVCAR-3 ovarian
# HS 578T breast = tested on: HS 578T breast
# NCI/ADR-RES ovarian = tested on: NCI/ADR-RES ovarian
# T-47D breast = tested on: T-47D breast
# BT-549 breast = tested on: BT-549 breast
# MDA-MB-435 melanoma = tested on: MDA-MB-435 melanoma
# SW-620 colon = tested on: SW-620 colon
# MCF7 breast = tested on: MCF7 breast
# HCT-116 colon = tested on: HCT-116 colon
# HCC-2998 colon = tested on: HCC-2998 colon
# KM12 colon = tested on: KM12 colon
Compound,growth (MOLT-4 leukemia),growth (SR leukemia),growth (RPMI-8226 leukemia),growth (OVCAR-8 ovarian),growth (OVCAR-5 ovarian),growth (OVCAR-4 ovarian),growth (SK-OV-3 ovarian),growth (IGROV1 ovarian),growth (OVCAR-3 ovarian),growth (HS 578T breast),growth (NCI/ADR-RES ovarian),growth (T-47D breast),growth (BT-549 breast),growth (MDA-MB-435 melanoma),growth (SW-620 colon) [%],growth (MCF7 breast),growth (HCT-116 colon),growth (HCC-2998 colon),growth (KM12 colon)
CC(=O)O[C@H]1CC[C@H]2[C@@H]3CC=C4c5nc(-c6ccccc6)sc5CC[C@]4(C)[C@H]3CC[C@]12C,46.1%,8.39% (active),-37.3% (active),77.9%,75.9%,87.2%,94.5%,97.2%,92.9%,64.2%,71.1%,52.4%,64.8%,59.2%,55,67.7%,51.2%,54%,42.3%
CC[C@H](C)[C@H](NC(=O)[C@H]1CCCCN1C)C(=O)N(C)[C@H](C[C@@H](OC(C)=O)c1nc(C(=O)NC23CC(C(=O)OC)(C2)C3)cs1)C(C)C,6.06% (active),0.833% (active),25.6%,18.6%,53.7%,42.7%,24.4%,32%,-18.6% (active),27.5%,10%,64.4%,-39.2% (active),-14.1% (active),39.4,12.1%,5.83% (active),10.4%,0.539% (active)
CCn1c2ccccc2c2cc(C(=O)c3cccc4c3CCCN4)ccc21,104%,95.3%,112%,113%,99%,101%,106%,110%,103%,92.1%,92.7%,104%,98.1%,97.6%,96.1,96.5%,105%,104%,94.9%
N/C(=N\N=C\c1ccc(-c2ccccc2)cc1)N[N+](=O)[O-],5.54% (active),5.79% (active),20.1%,42.6%,56.9%,61.5%,35.4%,34.6%,-19.8% (active),44.3%,19.4%,36.1%,52%,-27.4% (active),20.7,13.6%,28.7%,60.9%,32.1%
Nc1c(F)cc(-c2nc3cc(F)ccc3[se]2)cc1F,78.7%,20.6%,48.8%,95.5%,31.1%,48.9%,61.4%,19.5%,71.3%,94.7%,94.6%,5.78% (active),78.9%,106%,95.2,2.27% (active),37.1%,-44.5% (active),42.5%
CC1=C(CCCNS(C)(=O)=O)C2=C(C)C3(CC3)[C@@](C)(O)C(=O)C2=C1,90.2%,92.8%,97%,6.9% (active),2.82% (active),-12.1% (active),-18% (active),-2.43% (active),-12.7% (active),57.9%,-5.49% (active),-11.2% (active),-31% (active),11.7%,83.3,20.7%,1.02% (active),-43.3% (active),62.4%
COC(=O)[C@@H](C)C[C@H](Cc1ccccc1)NC(=O)c1csc(CC[C@H](C(C)C)N(C)C(=O)[C@@H](NC(=O)[C@H]2CCCCN2C)C(C)C)n1,14.4%,15.9%,19.8%,20.6%,54%,53.2%,37.7%,32.4%,-5.55% (active),33.2%,53.1%,56.8%,7.17% (active),-48.6% (active),30.6,20.3%,3.72% (active),24.5%,16.2%
CC(=O)O[C@H]1C(=O)[C@@]2(C)[C@H]([C@H](OC(=O)c3ccccc3)[C@]3(O)C[C@H](OC(=O)[C@H](OC(=O)OC[C@@H]4COC(C)(C)O4)[C@@H](NC(=O)c4ccccc4)c4ccccc4)C(C)=C1C3(C)C)[C@]1(OC(C)=O)CO[C@@H]1C[C@@H]2O,14.7%,25.5%,5.35% (active),16.5%,6.96% (active),64.4%,12.9%,16.6%,8.13% (active),2.33% (active),80.9%,25.5%,12.5%,-77.7% (active),26.5,11%,5.09% (active),-4.98% (active),10.7%
CC[C@]12C=CCN3CC[C@@]4(c5ccc(OC)cc5N(C)[C@H]4[C@@](O)(C(=O)OC)[C@@H]1OC(=O)CCCC[P+](c1ccccc1)(c1ccccc1)c1ccccc1)[C@@H]32,5.66% (active),17.9%,15.4%,18.6%,23.8%,5.22% (active),-2.96% (active),-36.4% (active),-0.293% (active),9.79% (active),91.6%,4.99% (active),-1.04% (active),-19.7% (active),29.4,4.69% (active),8.03% (active),15.9%,3.15% (active)
CC1=C(CCCOC(=O)CN)C2=C(C)C3(CC3)[C@@](C)(O)C(=O)C2=C1,84.5%,94.7%,88.8%,73.8%,114%,85%,51.3%,32.8%,101%,93.9%,84.7%,63.6%,65.8%,101%,91.5,71.1%,71.5%,85.1%,100%
CCC(=O)Nc1ccc(Cl)c(Cl)c1,97.9%,95.5%,106%,100%,92.9%,118%,104%,104%,107%,110%,102%,87.3%,113%,107%,101,93.1%,99.1%,93.9%,99.9%
CN1CC(=O)N(O)C1(C)c1cccnc1 (stereo not given),97.2%,92%,105%,99.3%,95.6%,111%,91.6%,102%,107%,108%,104%,93.4%,95.7%,97.4%,111,98.7%,102%,98.7%,108%
Clc1cc(N2CC2)nc(N2CC2)n1,46.6%,34.7%,80.4%,64.5%,102%,95.2%,71%,109%,107%,115%,71.7%,87.3%,71.8%,93.7%,61.6,34.2%,64.9%,78.2%,97.3%
COC(=O)[C@@H](C)C[C@H](Cc1ccccc1)NC(=O)c1csc([C@@H](C[C@H](C(C)C)N(C)C(=O)[C@@H](NC(=O)[C@H]2CCCCN2C)c2ccc(F)cc2)OC(C)=O)n1,8.23% (active),6.27% (active),17.9%,26.8%,20.7%,48.4%,21.2%,27%,-17% (active),1.1% (active),5.55% (active),45.7%,0.368% (active),-27.7% (active),22.8,22.3%,3.28% (active),10.1%,-3.41% (active)
O=C1NC(=O)C(=Cc2cccn2CCCCCn2c3ccccc3c(=O)c3ccccc32)C(=O)N1,93.3%,86.7%,92%,102%,101%,99.8%,108%,99.4%,105%,106%,99.5%,87.3%,104%,97.7%,105,84.7%,82.2%,105%,103%
